A selection: hits, their analogues and other compounds. The true share with any hit is near 4.1%.
697 NFkB inh: inhibitors of PMA/ionomycin-induced NF-kB reporter, 697 cells, primary screen, B-cell NF-kB inhibitor project, cell-based, luminescence, uHTS; inhibition, % at 4 µM; 697 B-cell NF-kB luciferase reporter, 16 h; actives 0.33% (n = 330,000); in the data active = inhibition above about 35%
KLF5 inhibitor: KLF5 expression inhibitors, primary screen, DLD-1 cells, luminescence; DLD-1 KLF5 promoter-luciferase reporter; inhibition, % at 5 µM; actives 0.23% (n = 290,000);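 active = inhibition above a per-plate limit of that plate's mean compound inhibition plus 3 SD, cut at about 60% in these data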;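 also: 0% = DMSO wells and 100% = LY294002 at 200 µM; higher means less KLF5 promoter-driven luciferase light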
Gli-Sufu antag: Gli-Sufu pathway antagonists, primary screen, luciferase luminescence, Sufu-KO-LIGHT cells, uHTS; Sufu-KO-LIGHT fibroblasts, Gli luciferase reporter luminescence; inhibition, % at 5 µM; actives 0.74% (n = 340,000);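 active = inhibition above about 55%, limit read from the data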;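 also: 0% = DMSO-treated cells and 100% = wells with medium but no cells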
Mdm2-MdmX inh: inhibitors of human Mdm2-MdmX association, primary screen, cell-based, luminescence, split luciferase, SaOS-2, uHTS; Protein Mdm4 (Homo sapiens) + E3 ubiquitin-protein ligase Mdm2 (Homo sapiens), …; inhibition, % at 8 µM; SaOS-2 split-luciferase Mdm2/MdmX complementation; actives 3% (n = 330,000);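 active = inhibition of at least 50% at 8 µM in the primary screen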
Jurkat NFkB inh: inhibitors of induced NF-kB luciferase reporter, primary screen, TCR NF-kB activation inhibitor project, cell-based, luminescence, uHTS; Jurkat, PMA/ionomycin-induced NF-kB luciferase reporter; inhibition, % at 4 µM; actives 0.53% (n = 330,000); AID 435003, 2010; in the data active = inhibition above about 50%
aSyn 5UTR inh: MLPCN primary screen, SNCA 5' untranslated region; alpha-synuclein 5'UTR reporter, inhibitor activity; inhibition, % (tested at 7.5 µM); actives 0.82% (n = 300,000); in the data active = inhibition above about 60%;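 also: H4 neuroglioblastoma cells stably carrying SNCA 5'UTR luciferase fusion; 0% = DMSO wells and 100% = positive control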
697 NFkB conf: PMA/ionomycin-induced NF-kB reporter inhibitors, 697 retest, confirmation, B-cell NF-kB inhibitor project, cell-based, luminescence, single concentration; 697 B-cell NF-kB luciferase, 16 h; actives 35% (n = 2,000); AID 449746, 2010; shares compounds with 697 NFkB inh; inhibition, % at 4 µM; in the data active = inhibition mostly above about 28%, no sharp cut-off; inactive = mostly below about 22%
Mdm2-MdmX conf: Mdm2-MdmX complex disruptors, retested hits, confirmation, luminescence, single concentration; Mdm2-MdmX binding, luminescent assay; inhibition, % at 8 µM; actives 55% (n = 10,000); shares compounds with Mdm2-MdmX inh; in the data active = inhibition above about 40%
Full FLuc ctr: full-length luciferase signal inhibition, confirmation, counter-screen for Mdm2/MdmX interaction inhibitor project, cell-based, single concentration, SaOS-2; inhibition, % at 8 µM; shares compounds with Mdm2-MdmX inh; actives 77% (n = 6,200); SaOS-2 full-length luciferase counterscreen, luminescence;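 active = mean inhibition at 8 µM reaching about 37%, which flags the compound as non-specific, limit read from the data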;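 also: p53-null SaOS-2 cells with luciferase driven by a doxycycline-inducible promoter; compound on cells about two nights before reading with doxycycline added after day one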
Active calls of the source: *; i = inactive; ? = inconclusive; / = no result given.

SMILES | 697 NFkB inh | KLF5 inhibitor | Gli-Sufu antag | Mdm2-MdmX inh | Jurkat NFkB inh | aSyn 5UTR inh | 697 NFkB conf | others
CCCn1nc(Oc2nc(NCC)nc(NC(C)C)n2)ccc1=O | 62* | -29 | 21 | 35 | 11 | 9 | 26
COCCNC(=O)c1cc(-c2ccc(-c3ccccc3)cc2)nc2ccccc12 | i | -48 | 8 | 88* | -83 | -61 | i | Mdm2-MdmX conf=84*;Full FLuc ctr=46*
S=c1[nH]nc(-c2ccccc2)n1/N=C/c1ccc(-c2ccccc2Cl)o1 | i | 1 | 15 | 90* | -12 | 37 | -263 | Mdm2-MdmX conf=90*;Full FLuc ctr=54*
O=C(NC1CCCc2c1cnn2-c1ccccc1F)c1ccccn1 (stereo not given) | i | 48 | 21 | 86* | -66 | 53 | i | Mdm2-MdmX conf=72*;Full FLuc ctr=29
Nc1ccccc1S(N)(=O)=O | -19 | / | -3 | 15 | 1 | / | /
Cc1nnc(SCc2cc(=O)[nH]c(=S)[nH]2)s1 | -1 | -12 | 18 | -1 | 3 | 14 | /
CCOC(=O)c1ccc(Nc2ncnc3c2cnn3C)cc1 | -16 | 11 | -13 | 8 | -34 | -1 | /
COc1ccc(-c2cc(C(=O)N(C)CC(=O)Nc3ccccc3Br)c3ccccc3n2)cc1OC | 44* | / | 11 | 56* | 20 | 9 | 21 | Mdm2-MdmX conf=49*;Full FLuc ctr=80*
Cc1ccc2[nH]cc(C(=O)CN3CCN(C)CC3)c2c1 | -5 | 2 | 11 | 14 | -4 | 11 | /
O=C(CCCN1C(=O)/C(=C/c2ccccc2Cl)SC1=S)Nc1cccnc1 | 83* | 23 | 18 | 87* | 29 | -49 | 61* | Mdm2-MdmX conf=73*;Full FLuc ctr=8
COc1ccc(-c2ccc(OC)c([C@H]3[C@H]4C=CC[C@@H](C)[C@@H]4C(=O)N3Cc3ccccc3)c2)cc1C | 42* | / | 13 | 12 | 18 | 23 | 51*
COc1ccc(Cl)cc1NC(=O)CN(C)C(=O)c1ccc(-n2cncn2)cc1 | -1 | / | 1 | 19 | 1 | / | /
Nc1c(C(=O)N2CCCCCC2)oc2ccccc12 | -33 | -25 | -10 | -15 | 7 | -9 | /
O=S(=O)(c1ccccc1)c1cnc(-c2cccnc2)nc1-c1ccccc1 | 12 | -29 | 14 | -20 | 6 | 20 | /
Cn1c(=NC(=O)CCl)sc2ccccc21 | 88* | -5 | 7 | 98* | 46 | -16 | 79* | Mdm2-MdmX conf=97*;Full FLuc ctr=29
COc1ccc(-c2cc(C(=O)O)c3c(C)nn(-c4ccccn4)c3n2)cc1 | 6 | 1 | -1 | 4 | 2 | 8 | /
CS/C(Nc1cc(Cl)ccc1Cl)=C(/C#N)C(=O)c1ccco1 | -86 | -12 | 3 | -73 | -18 | -7 | /
Cn1nnnc1Sc1ncnc2scc(-c3ccc([N+](=O)[O-])cc3)c12 | -399 | / | 25 | 99* | 44 | / | -197 | Mdm2-MdmX conf=100*;Full FLuc ctr=50*
CCCOc1ccc(/C=N/Nc2ccccc2[N+](=O)[O-])c(O)c1 | -284 | -28 | 30 | 45 | -62 | 62* | -48
COc1ccc(N2CCN(C(=O)c3cc(-c4cccs4)nc4ccccc34)CC2)cc1 | -36 | 5 | -10 | -15 | 0 | 19 | /
NNC(=O)c1cccc(COc2ccc3c(c2)CCC3)c1 | 56* | -25 | -109 | 10 | 9 | 71* | -30
CCOc1ccccc1CNC(=O)c1cc2oc3ccccc3c2n1C | -359 | -38 | 3 | 84* | -33 | ? | -163 | Mdm2-MdmX conf=87*;Full FLuc ctr=26
CCc1c(C(=O)NC2CCCc3ccccc32)[nH]c(C)c1C(C)=O (stereo not given) | -301 | 25 | 10 | 85* | -27 | 64* | -16 | Mdm2-MdmX conf=65*;Full FLuc ctr=52*
COc1ccc(C(=O)NC(=S)Nc2nc(-c3ccc(OC)c(Br)c3)cs2)cc1Br | -46 | 3 | -3 | 21 | -1 | -50 | /
CCCC(c1c(C)n(C)n(-c2ccccc2)c1=O)c1c(C)n(C)n(-c2ccccc2)c1=O | 40* | -46 | 0 | 14 | -1 | 23 | 0
SMILES | 697 NFkB inh | KLF5 inhibitor | Gli-Sufu antag | Mdm2-MdmX inh | Jurkat NFkB inh | aSyn 5UTR inh | 697 NFkB conf | others
Cc1nc(N2CCOCC2)[nH]c(=O)c1C | -8 | -4 | -17 | -27 | -11 | 4 | /
Cc1cc(C)c(S(=O)(=O)N2CCCCC2CCNC(=O)C(=O)NC2CC2)c(C)c1 (stereo not given) | i | / | 2 | 92* | -80 | -43 | i | Mdm2-MdmX conf=94*;Full FLuc ctr=25
Nc1nc(=S)c2ncn(C3CCCC3)c2[nH]1 | / | -15 | 0 | / | / | 9 | /
O=C(NC(Cc1ccccc1)C(=O)O)C1CCN(S(=O)(=O)c2ccccc2C(F)(F)F)CC1 (stereo not given) | 9 | -11 | 8 | 6 | -21 | -18 | /
Cc1ccc(/C=C2\SC(=S)N(CCC(=O)NNC(=O)c3cccc(O)c3)C2=O)cc1 | 40* | -13 | 3 | 12 | 6 | 26 | 12
CCN(C(=O)c1cc2c(=O)[nH]c3ccc(C)cc3c2s1)c1ccccc1F | -15 | -31 | -16 | 21 | -22 | -10 | /
Cc1cccc(OCc2occc2C(=O)Nc2cccc(-n3cnnn3)c2)c1 | -39 | -14 | 26 | 19 | -4 | 11 | /
COc1nccnc1NS(=O)(=O)c1ccc(NC(=O)c2cccc(C)c2)cc1 | 0 | -27 | -1 | 5 | 12 | 8 | /
COc1cc2c(cc1C1NC(=S)NC(C)=C1C(N)=O)CCCC2 (stereo not given) | 43* | -3 | 42 | 66* | -22 | 6 | 1 | Mdm2-MdmX conf=37;Full FLuc ctr=86*
CC(=O)N1CCn2c3c(c4cc(C)ccc42)CCCC31 (stereo not given) | 6 | 2 | -1 | 7 | -1 | -38 | /
COc1cc(/C=C(/C#N)c2nc(-c3cc4ccccc4oc3=O)cs2)cc([N+](=O)[O-])c1O | / | -4 | / | / | / | / | /
Cc1nc2c(-c3ccc(F)cc3)cnn2c(N)c1-c1ccccc1 | -310 | 41 | 41 | 91* | -36 | 41 | -224 | Mdm2-MdmX conf=87*;Full FLuc ctr=110*
CN1c2ccccc2C(C)(C)C12CC(c1cccc(S(=O)(=O)N3CCCC3)c1)=NO2 (stereo not given) | i | -29 | 10 | 69* | -66 | 40 | i | Mdm2-MdmX conf=65*;Full FLuc ctr=106*

Source: PubChem
